Source: PubChem BioAssay
ALOX12 inh – blocks human arachidonate 12S-lipoxygenase | 580,000 compounds, 1.1% hits | Potency, µM (series often up to 108 µM), without a hit: at the top dose activity change, negative = inhibition, usual class: inhibitors | purified 12hLO, xylenol orange hydroperoxide absorbance | P18054; note: potency is the fitted concentration of half-maximal effect; % is set by controls: 0 for no effect and ±100 for the full control effect
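Hydroperoxide product was detected by ferrous iron/xylenol orange as the 573 to 405 nm absorbance ratio. Arachidonic acid at 40 uM (final) was turned over for 30 min at room temperature by 150 nM human 12hLO, pH 7.0 Hepes buffer, after 15 min compound preincubation.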
TSG101-PTAP inh – blocks PTAP/TSG101 interaction to inhibit HIV-1 budding | Potency, µM (top dose mostly 115 µM), without a hit: top-dose activity change, negative = inhibition, usual class: inhibitors | Fluorescence polarization, FITC-PTAP peptide / Tsg101 binding | AID 493005 | Q99816 | 340,000 tested, under 10 active; active = well fitted inhibition curve with a large enough effect in the main read-out, with a control signal flat, not every such curve was filed as active; inconclusive = small, poorly fitted or top-dose-only effect, or effect the other way, or a change in a side signal; inactive = no such curve, though single readings can be large or run the other way; note: potency is the fitted concentration of half-maximal effect; % of control where 0% means no effect
Target sequence (Q99816 whole entry, looked up): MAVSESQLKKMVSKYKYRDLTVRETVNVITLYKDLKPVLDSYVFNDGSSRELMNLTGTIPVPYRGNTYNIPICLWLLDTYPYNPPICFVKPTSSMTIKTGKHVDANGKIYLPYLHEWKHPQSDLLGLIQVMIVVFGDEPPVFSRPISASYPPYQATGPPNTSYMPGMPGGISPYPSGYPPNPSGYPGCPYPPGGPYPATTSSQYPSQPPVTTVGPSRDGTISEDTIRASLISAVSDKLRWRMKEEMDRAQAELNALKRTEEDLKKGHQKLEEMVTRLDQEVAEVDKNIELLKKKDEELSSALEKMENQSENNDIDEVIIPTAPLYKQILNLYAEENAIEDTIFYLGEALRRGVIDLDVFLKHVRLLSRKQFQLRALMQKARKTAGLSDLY
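FP read-out: FITC-PTAP peptide, 50 nM final, binding Tsg101 binding domain, 10 uM final; 20 min, r.t.; 10 mM HEPES pH 7.5, 0.15 M NaCl, 0.01% Tween 20, 3 mM EDTA, 0.1 mM TCEP.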
pAkt inh – Akt phosphorylation inhibition | 360,000 compounds, 0.32% hits | Neuro2A IGF-stimulated pAkt S473 HTRF, 20 min; hits give low values | activity change, % for hits at 50 µM; in the data active = activity change below about -80%; inconclusive = mostly about -51% to -80%; note: % is set by controls: 0 for no effect and ±100 for the full control effect
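Neuro2A cells in DMEM with 0.5% FBS, overnight at 37 deg C, given compound at single 50 µM final, then IGF (6 nM final) for 20 min at 37 deg C. Lysed; phospho-Akt Ser473 by HTRF after 24 h, 665/615 ratio.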
Vif-APOBEC3G blk – blocks the Vif interaction with human APOBEC3G; Q9HC16; HeLa A3G-eYFP + Vif (tagged APOBEC3G with the HIV-1 protein that degrades it), YFP fluorescence, overnight; Potency, µM (titrated, usually from 46.1 µM), for inactives: top-dose activity, negative = active, actives largely listed as inhibitors; 410,000 compounds, 0.076% hits; note: potency is the fitted concentration of half-maximal effect; % is set by controls: 0 for no effect and ±100 for the full control effect; nearly all actives have a fitted effect of over 60% in size
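Read-out is eYFP fluorescence (Ex 488/Em 500-530) from Vif-expressing HeLa A3G-eYFP cells; more signal means A3G escaped Vif-mediated degradation. Cells plated overnight, compound pinned in, incubated overnight at 37 deg C.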
Vif-A3F inh – blocks the Vif interaction with APOBEC3F; HeLa A3F-eYFP + Vif (tagged APOBEC3F with the HIV-1 protein that degrades it), YFP fluorescence increase; Potency, µM (titrated, usually from 46.1 µM), for inactives: at the top dose activity, negative = active; 390,000 compounds, 0.2% hits; AID 602313; note: potency is the fitted concentration of half-maximal effect; % of control where 0% means no effect; nearly all actives have a fitted effect of over 65% in size
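HeLa cells stably expressing A3F-eYFP plus Vif, plated and incubated overnight at 37 deg C, then exposed to compounds overnight at 37 deg C. Blocked degradation read as raised yellow fluorescence (Ex 488/Em 500-530).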
S-ASM inh – inhibitors of human secretory acid sphingomyelinase; P17405; placental ASM, HMU-PC fluorogenic substrate, 60 min; Potency, µM (top dose mostly 57.5 µM), for the others: at the top dose activity change, negative = inhibition, hits mostly inhibitors; 340,000 compounds, 0.006% hits; note: potency is the fitted concentration of half-maximal effect
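Human placenta-derived ASM preincubated with compound 10 min at room temperature, then reacted with 9 uM (final) fluorogenic HMU-PC substrate for 60 min at 37 C. Stop solution raises pH to 10; fluorescence read at Ex 386/Em 447 nm.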
The depositor's hits bear a star; i = inactive; ? = inconclusive; nt = not tested or not shown; [ ] = dose if it differs, or a comment. A selection: hits, their analogues and other compounds. The true share with any hit is near 1.4%. Unless noted, calls come from the whole dose curve; as a rule, active = well fitted curve in the direction sought with a large enough effect; inconclusive = small, poorly fitted or top-dose-only effect, or another doubt; inactive = no such curve, though single readings can be large; an effect the other way counts as inactive or inconclusive.

SMILES | ALOX12 inh | TSG101-PTAP inh | pAkt inh | Vif-APOBEC3G blk | Vif-A3F inh | S-ASM inh
O=C(C=Cc1ccco1)c1ccco1 | 8.91µM* | 1.3% | i | 0.4% | 2.4% | 93.2%
Cc1ccc(-c2nc3ccc(Br)cn3c2Cc2ccsc2)cc1 | 3.16µM* | nt | i | -27.8% | nt | nt
CC1C=CC(C)N1c1ncnc2c1CN(C1CCNCC1)C(=O)CN2C (stereo unspecified) | -26.6%[6.33 µM] | nt | nt | nt | nt | nt
CC(CN1CCN(C/C=C/c2ccccc2)CC1)c1ccccc1 (stereo unspecified) | 0.794µM* | -3.7% | i | 0.1% | 8.1% | -0.3%
CCN(CC)Cc1oc(CO)cc(=O)c1O | 31.6µM* | -0.2% | i | 0.3% | ? | 1.1%
CSc1nsc(SCC(=O)Nc2ccc(Cl)c(C(=O)O)c2)n1 | -17.9% | -1.1% | i | 1.8% | 8.9% | 6.8%
CCC(C)(C)n1nnnc1C(c1ccc(OC)c(OC)c1)N1CCN(c2cccc(OC)c2)CC1 (stereo unspecified) | -6.2% | -0.5% | i | -4.5% | -2.7% | 0.8%
Cc1ccc(NC(=O)Cn2c(O)c(N=NC(N)=O)c3ccccc32)cc1 | -12.6% | 1.2% | i | ? | ? | -9.4%
CCNC(=S)N/N=C(\C)c1ccc(N2CCOCC2)cc1 | ? | -2.5% | i | -0.1% | 22.4µM* | 5.5%
CC1(C)Cc2c(sc3c2c(=N)n(Cc2ccco2)c(=O)n3CC(=O)Nc2cccc(Cl)c2)CO1 | -0.3% | 3.8% | -122.3%* | -7.1% | 2.6% | -5.1%
O=C(Cc1cccc(F)c1)N1CCC2(CC1)NC(=O)N(c1cccc(F)c1)N2 | 6.31µM* | nt | nt | nt | nt | nt
Cc1cc(N2CCN(C(C(=O)O)c3c[nH]c4cc(Cl)ccc34)CC2)nc2ccccc12 (stereo unspecified) | 17.8µM* | nt | nt | nt | nt | nt
CC(C)c1ccc2c(c1)CC[C@H]1[C@](C)(CN)CCC[C@]21C | ? | 3.7% | i | -12.1% | -4.8% | -12.3%
Cc1ccc(C)c(C(=O)COC(=O)c2ccc3ccccc3n2)c1 | -50.5% | nt | nt | nt | nt | nt
Cc1ccc(S(=O)(=O)/C=C/CS(=O)(=O)c2ccc(C)cc2)cc1 | -7.0% | nt | nt | nt | nt | nt
CCOC(=O)C1=CCN(S(=O)(=O)c2ccc(C)cc2)C1c1ccccc1 (stereo unspecified) | 3.4% | nt | i | 1.4% | nt | nt
Cc1ccsc1C(=O)Nc1cccc2c1CCCC2 | 21.4% | nt | nt | nt | nt | nt
O=c1c2cc([N+](=O)[O-])ccc2sn1-c1ccccc1 | 0.251µM* | nt | i | 2.9% | ? | nt
COc1ccc(/C=C/C(=O)Oc2ccc3oc4ccccc4c3c2)cc1OC | 4.2% | nt | nt | nt | nt | nt
O=C(CCC(=O)c1ccc(Cl)cc1)OCC(=O)c1ccc(-c2ccccc2)cc1 | 28.3% | nt | nt | nt | nt | nt
Cc1ccc(S(=O)(=O)/N=C2/C=C(C3C(=O)CC(C)(C)CC3=O)C(=O)c3ccccc32)cc1 | 44.7µM* | -3.4% | i | -10.2% | -0.2% | 0.0%
CC(C)c1cc(=O)oc2cc(OS(=O)(=O)c3ccc4c(c3)OCCO4)ccc12 | 3.1% | nt | nt | nt | nt | nt
O=C(NC[C@H]1O[C@H](Cc2cc(-c3ccc(F)cc3)on2)CC[C@@H]1O)NC1CCCCC1 | 5.7%[176 µM] | nt | nt | nt | nt | nt
Cc1ccc(C2C=C(c3ccc(Cl)cc3)Nc3nc(NC(=O)c4ccco4)nn32)cc1 (stereo unspecified) | 22.4µM* | nt | nt | -14.3% | ? | nt
Cc1cccc(NC(=S)/N=C(\N)Nc2nc(C)c3cc(C)ccc3n2)c1 | 39.8µM* | -0.2% | i | -8.0% | 0.0% | 2.0%
CCOC(=O)Nc1ccc2c(c1)N(C(=O)CCN1CCN(CCO)CC1)c1ccccc1S2 | 14.9% | -5.9% | -123.5%* | -0.3% | -4.6% | -7.6%
Cc1nc(NCc2ccc3c(c2)OCO3)c2oc3ccccc3c2n1 | 22.4µM* | -6.5% | i | 0.1% | -4.7% | -5.3%
Cc1cc(C)c(S(=O)(=O)n2cc3c(=O)n(C)c(=O)n(C)c3n2)cc1C | 40.4% | nt | nt | nt | nt | nt
Cc1nc(CCNC(=O)Cc2ccsc2)no1 | 35.5µM* | nt | nt | nt | nt | nt
